# From the supplement of paper PMC6555819
# Columns and labels:
# Experiment in all cases: PBM binding z-score (relative to random genomic background probes); higher = stronger binding; sequences stand for … in GC…GCGATTGACAGCGTAGAATGAAGG
# [1] = system: RARb homodimer (NR concentration 270 nM)
# In short: (§1)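 Random background probes are the reference for binding z-scores. These scores derive from regression-normalized fluorescence on custom Agilent 4×180K protein-binding microarrays incubated 1 h with ligand-free nuclear receptor dimers. Binding was detected with antibodies against each partner (one per run).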
# [2] = system: RARg:RXRa (NR concentration 270 nM, RXRa partner concentration 90 nM)
# In short: as §1
# [3] = system: RARg homodimer (NR concentration 270 nM)
# In short: as §1
# [4] = system: RXRa DBDmut IVT, anti-RXR (DBD mutation: RXRa K156A/R161A, NR concentration 90 nM)
# In short: as §1
# [5] = system: RXRa homodimer (NR concentration 180 nM)
# In short: as §1
# [6] = system: THRa:RXRa (NR concentration 90 nM, RXRa partner concentration 90 nM)
# In short: as §1
# [7] = system: THRa homodimer (NR concentration 90 nM)
# In short: as §1
# [8] = system: VDR homodimer (NR concentration 270 nM)
# In short: as §1
Sequence,PBM binding z-score [1],PBM binding z-score [2],PBM binding z-score [3],PBM binding z-score [4],PBM binding z-score [5],PBM binding z-score [6],PBM binding z-score [7],PBM binding z-score [8]
CCTTACGGGTCACGAGGTTCTAGCACGACGAGCG,3.27,5.61,5.78,1.49,6.58,3.25,0.28,1.86
ACTAGCAGGCCAAGTGTCACTCAAGATTAGTCCG,0.681,0.433,0.865,0.117,0.215,0.0959,-0.248,-0.143
AATACAGGGTCATCGTAGGCCAGCGTACGCACAG,3.68,5.61,4.89,2.94,6.47,4.79,1.37,3.03
TCATATAAGTAAAGGTGAAAGTCGAACGATATGA,1.41,1.5,1.25,0.638,2.04,1.18,-0.569,-0.0399
CTTCAAAGTTCAACTAAGGTAACGTAAAGCACGC,4.33,5.92,6.84,4.36,5.26,5.38,2.06,3.94
CCGACTGGGGCAGAAAGGTTACCATTCCATCCGG,1.92,1.35,1,-0.71,1.3,0.555,-0.451,-0.34
ATCTCTAGGTAAGACTCAGTTCAGTGAGGAACGC,0.438,0.383,0.447,0.293,0.124,0.714,0.481,1.3
CCGACTGGGGCATAGGGTTACCATAAGCCAGCCC,0.968,1.34,0.885,-1.32,1.21,0.957,-0.244,-1.05
CCTTACTGGTCACGAGGTTATAGCACGACGAGCG,1.98,2.5,1.86,0.396,2.28,1.91,1.11,1.13
TCTAGTTGGTCACGTAGGTCACACACGACGGGTA,3.66,3.36,3.67,1.06,2.91,2.39,1.04,1.22
CAAACTAGGTCACCGGAACGTCAAAGTCCGCATG,3.74,4.82,5.62,1.46,3.86,3.55,1.88,1.08
TCTAGTTGGTCACGGAGCTCACACACGACGGGTA,0.591,1.04,1.24,0.372,0.925,-0.123,-0.466,-0.521
TCTCGGAGGACACGAAAGGCCAGAGCTCGACATC,1.53,0.946,1.9,0.804,0.296,1.54,0.338,-0.482
TCTCAAAGTTCAAAGGTAACGTAAGTATCCACAC,4.13,6.13,6.25,4.59,7.17,3.46,0.566,4.09
TGTCAAAGTTCAAAGGTAAGGTAAGTATCCACAC,3.83,6.22,6.55,4.48,7.16,3.5,0.924,4.14
CATACAGGGTCAGCTAGGCCAGAGCAGGGACGGC,3.07,4.3,4.47,1.32,4.21,3.18,0.613,0.954
